According to PubChem BioAssay (NCI):
Compounds without any hit were thinned out: in the full panel of roughly 83,000, 20% have a hit.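 The test compound was applied at a single concentration to cells in 96-well plates for 48 hours, and percent growth was recorded.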 Values without a mark were called inactive. The source made the active and inactive calls. Rule for the calls: active = growth percent below 10; inactive = the rest.

Experiments:
Test in all cases: NCI-60 one-dose screen, 48 h (100 = growth as untreated, 0 = no growth, -100 = all killed)
Details in all cases: 10 µM unless noted
NCI-H23 lung = tested on: NCI-H23 lung
NCI-H226 lung = tested on: NCI-H226 lung
NCI-H322M lung = tested on: NCI-H322M lung
HOP-62 NSCLC = tested on: HOP-62 NSCLC
NCI-H460 lung = tested on: NCI-H460 lung
NCI-H522 lung = tested on: NCI-H522 lung
786-0 renal = tested on: 786-0 renal
COLO 205 colon = tested on: COLO 205 colon
DU-145 prostate = tested on: DU-145 prostate
K-562 leukemia = tested on: K-562 leukemia
MALME-3M melanoma = tested on: MALME-3M melanoma
MDA-MB-231 breast = tested on: MDA-MB-231 breast
RXF 393 renal = tested on: RXF 393 renal
SF-268 CNS = tested on: SF-268 CNS
SF-295 CNS = tested on: SF-295 CNS
SF-539 CNS = tested on: SF-539 CNS
UACC-257 melanoma = tested on: UACC-257 melanoma
M14 melanoma = tested on: M14 melanoma
HOP-92 NSCLC = tested on: HOP-92 NSCLC
A549/ATCC NSCLC = tested on: A549/ATCC NSCLC

SMILES	growth (NCI-H23 lung)	growth (NCI-H226 lung)	growth (NCI-H322M lung)	growth (HOP-62 NSCLC)	growth (NCI-H460 lung)	growth (NCI-H522 lung)	growth (786-0 renal)	growth (COLO 205 colon)	growth (DU-145 prostate)	growth (K-562 leukemia)	growth (MALME-3M melanoma)	growth (MDA-MB-231 breast)	growth (RXF 393 renal)	growth (SF-268 CNS)	growth (SF-295 CNS)	growth (SF-539 CNS)	growth (UACC-257 melanoma)	growth (M14 melanoma)	growth (HOP-92 NSCLC)	growth (A549/ATCC NSCLC)
O=C(O)/C(=C\c1ccc(Cl)cc1)c1ccc(Cl)cc1	90.8%	99.1%	92.2%	104%	97.5%	81.9%	90.3%	117%	107%	43.8%	81.5%	92.9%	78.8%	96.5%	118%	95.2%	85.8%	95.8%		
CCn1cc(C(=O)N/N=C/c2cccs2)c(=O)c2cc(F)c(N3CCNC(C)C3)c(F)c21 (centres undefined)	89.8%	76%	84.1%	72.4%		71.1%	67.8%	-41.7% (active)	48.3%	-39% (active)	-36.7% (active)	41%	16.2%	79.1%	85.3%	84.2%	108%	49.4%	53.8%	44%
O=C(CN1C(=O)CCC1=O)Nc1ncc(Cc2ccc(F)cc2)s1	98.6%	95.9%	102%	105%		99%	101%	113%	106%	98.5%	99.8%	97.4%	109%	91.2%	99.3%	98.7%	98.5%	103%	99.9%	108%
O=C(CCCCCCN1CC(=O)N2[C@H](c3cc(Br)cs3)c3[nH]c4ccccc4c3C[C@H]2C1=O)NO	50.4%	79.9%	38.5%	41.8%		20.5%	76.9%	42.6%	29.1%	10.2%	18.6%	44%	18.7%	66.8%	45.8%	43.3%	27.7%	37.2%	18.2%	61.1%
COc1ccc(-c2nnc3n(C)c(=O)c4ccccc4n23)cc1N	46.6%	70.1%	39.5%	23.3%		18.8%	23%		33.3%	12.1%	51.9%	41%	-10.5% (active)	55.8%	10.7%	-5.87% (active)	49.8%	13.6%	49.9%	28.6%
Cc1ccc(-c2nc(N3CCNCC3)c3oc(-c4ccccc4)nc3n2)cc1	35.3%	110%	-78.5% (active)	-6.18% (active)		-81.8% (active)	-87.8% (active)	-91.1% (active)	-93.1% (active)	-73.3% (active)	-29.5% (active)	-79.2% (active)	-74.1% (active)	7.93% (active)	-23.2% (active)	-91% (active)	91.2%	-92.3% (active)	-25.6% (active)	
N#C/C(=C/c1ccc([N+](=O)[O-])cc1)n1nnc2cc(F)c(F)cc21	93.8%	102%	98.4%	96.6%		62.6%	42.1%	77.4%	54.2%	13.9%	74.8%	84.7%	83.3%	90.5%	91.4%	20.7%	65.5%	70.1%	99.6%	87.6%
Nc1nc2c([nH]1)c1[nH]c3ccccc3c1c1[nH]c3ccccc3c21	63.5%	78.3%	25.6%	67.8%		26.4%	30.9%	-81.3% (active)	50.2%	-41.6% (active)	-72.4% (active)	-38.7% (active)	-7.44% (active)	71.9%	42.8%	55.6%	103%	-68.9% (active)		85.5%
CCN1C(=O)N(CC)C2C1NN=c1s/c(=C\c3ccc(Cl)cc3Cl)c(=O)n12 (centres undefined)	28.4%	48.8%	42.4%	33.5%		-8.78% (active)	20.6%	-7.91% (active)	6% (active)	-83.7% (active)	50.4%	12.4%	61.1%	42.3%	12.8%	-12.6% (active)	68.6%	13.8%	50.8%	14.6%
CCCCCCCCn1ccc2cc(NC(=O)CN3CCN(c4nc(C)cc(Cl)n4)CC3)ccc21	91.5%	88.9%	87.8%	99.3%		81.5%	97.7%	100%	101%	85.2%	91.5%	107%	103%	96.3%	102%	107%	114%	96.1%	79.3%	96.3%
O=[N+]([O-])c1ccc(-c2nc(N3CCOCC3)c3c4c(sc3n2)CCCC4)cc1	88.8%	85%	96.3%	82.4%		79.3%	93%	90.9%	113%	99.6%	89.2%	81%	104%	94.8%	87.4%	102%	92.7%	85.6%	111%	95.7%
CN(C)C1CCN(Cc2ccc(NC(=O)c3cncc(C#Cc4cnc(N)c5ncccc45)c3)cc2C(F)(F)F)CC1	84.7%	90%	112%	75.5%		84.9%	-78.9% (active)	69.6%	64.1%	1.29% (active)	-63.1% (active)	2.48% (active)	19.4%	81.3%	93.9%	59.6%	15.5%	-73.6% (active)	66.4%	72.2%
Oc1c(Cl)cc(Cl)cc1/C=N/Nc1nnc(N/N=C/c2cc(Cl)cc(Cl)c2O)c2ccccc12	-20.6% (active)	-37.5% (active)	21%	20.6%		14.1%	-22.2% (active)	8.23% (active)	21.8%	9.41% (active)	10.4%	21.3%	-16.3% (active)	6.61% (active)	-1.51% (active)	-17.7% (active)	38.5%	5.83% (active)	13.9%	22.8%
N=C(N)c1ccc(-c2ccc(-c3cc(Cl)cc(Cl)c3)o2)o1	-75.4% (active)	43.9%	-77.4% (active)	-72.2% (active)		-70.4% (active)	-61.9% (active)	-81.7% (active)	-87.7% (active)	-59.7% (active)	-89.6% (active)	-68.2% (active)	-88.8% (active)	-56.4% (active)	-83.5% (active)	-85% (active)	-73% (active)	-54.1% (active)	50.5%	-71% (active)
N#C/C(=C\c1ccc(Br)cc1)n1nnc2ccc(F)cc21	16%	2.99% (active)	9.42% (active)	31.4%		-18.2% (active)	-73.8% (active)	-12.9% (active)	15.3%	3.46% (active)	-22.6% (active)	-11.4% (active)	-41% (active)	42.5%	44%	-24.3% (active)	6.2% (active)	-42.3% (active)	36.7%	
CO[C@H]1/C=C(/C)CCC[C@H](C)[C@H](O)[C@@H](C)C(=O)C(C)(C)[C@@H](O)CC(=O)O[C@@H]1/C(C)=C/c1csc(C)n1	34.7%	50.3%	12.8%	29.4%		-29.1% (active)	57.1%	-53% (active)	-48.1% (active)	13.9%	45.2%	10.3%	-23.4% (active)	36.5%	-17.8% (active)	1.38% (active)	56.2%	3.27% (active)	66.6%	17.5%
